Experimental data published in PubChem BioAssay (NCATS).
Several values for one entry are separate records, joined by “and”; a condition that tells them apart may be missing. Identical values can stand only once. Results filed as inconclusive are left out. Activity calls are given as the source filed them. Calls follow the shape of the dose curve; as a rule, active = well fitted inhibition curve with a large enough effect; inconclusive = small, poorly fitted or top-dose-only effect; inactive = flat fitted curve, though single readings scatter.

How the values were obtained:
Assay in all cases: qHTS profiling for inhibitors of Plasmodium falciparum proliferation (AID 504749); also: nearly all actives have a fitted effect of over 60% in size
Conditions in all cases: P. falciparum in erythrocytes, SYBR Green DNA, 72 h; series mostly up to 28.7 µM
[1] = tested on: PC26
Summary of the method: (§1)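 SYBR Green fluorescence (ex 485 nm, em 535 nm) reports parasite DNA after 72 h compound exposure of infected red cells at 0.3% parasitemia, 2.5% hematocrit; signal normalized to 0.29 uM artemisinin and vehicle wells.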

[2] = tested on: PC49
Summary of the method: as §1

[3] = tested on: SC27B
Summary of the method: as §1

[4] = tested on: TAB109
Summary of the method: as §1

[5] = tested on: TAB113
Summary of the method: as §1

[6] = tested on: TAB165
Summary of the method: as §1

[7] = tested on: W2
Summary of the method: as §1

Measured: Potency
Potency is read from the fitted curve at half-maximal effect.

C=CCN(C1=NCCN1)c1c(Cl)cccc1Cl
inactive: [1] | [2] | [3] | [4] | [5] | [6] | [7]

Oc1cccc[c]1[Hg][Cl]
active: [1] 12 µM | [2] 14.1 µM | [3] 10 µM | [4] 3.98 µM | [5] 10 µM | [6] 7.94 µM | [7] 4.78 µM

ClC=C(Cl)Cl
inactive: [1] | [2] | [3] | [4] | [5] | [6] | [7]

O=C1CN(O)C(c2ccccc2)=c2cc(Cl)ccc2=N1
inactive: [1] | [2] | [3] | [4] | [5] | [6] | [7]

C#CC(C)(O)CC (centres undefined)
inactive: [1] | [2] | [3] | [4] | [5] | [6] | [7]

COc1ccc(OC)c(C(O)C(C)N)c1 (centres undefined)
inactive: [1] | [2] | [3] | [4] | [5] | [6] | [7]

CC(C)Nc1ccc(Nc2ccccc2)cc1
active: [1] 4.78 µM | [3] 12.6 µM | [4] 7.94 µM | [5] 10 µM | [6] 7.94 µM | [7] 4.78 µM
inactive: [2]

ClCC1CO1 (centres undefined)
inactive: [1] | [2] | [3] | [4] | [5] | [6] | [7]

N#CC1(N2CCCCC2)CCCCC1
inactive: [1] | [2] | [3] | [4] | [5] | [6] | [7]

O=C/C=C/c1ccccc1
inactive: [1] | [2] | [3] | [4] | [5] | [6] | [7]

CN1c2ccccc2C(NCCCCCCC(=O)O)c2ccc(Cl)cc2S1(=O)=O (centres undefined)
inactive: [1] | [2] | [3] | [4] | [5] | [6] | [7]

c1csc(C2(N3CCCCC3)CCCCC2)c1
active: [7] 9.53 µM
inactive: [1] | [2] | [3] | [4] | [5] | [6]

Oc1cc(Cl)c(Cl)cc1Cl
inactive: [1] | [2] | [3] | [4] | [5] | [6] | [7]

Cn1sc(Cl)cc1=O
inactive: [1] | [2] | [3] | [4] | [5] | [6] | [7]

C=CCN1CC[C@]23c4c5ccc(O)c4O[C@H]2[C@@H](O)C=C[C@H]3[C@H]1C5
inactive: [1] | [2] | [3] | [4] | [5] | [6] | [7]

O=[N+]([O-])c1ccccc1
inactive: [1] | [2] | [3] | [4] | [5] | [6] | [7]

N#CN
inactive: [1] | [2] | [3] | [4] | [5] | [6] | [7]

O=C(OCCN1CCCCC1)C(O)(c1ccccc1)c1ccccc1
inactive: [1] | [2] | [3] | [4] | [5] | [6] | [7]

O=C1CCCCC1CN1CCCCC1 (centres undefined)
inactive: [1] | [2] | [3] | [4] | [5] | [6] | [7]

C[N+]1(C)C2CCC1CC(OC(=O)c1c[nH]c3ccccc13)C2 (centres undefined)
inactive: [1] | [2] | [3] | [4] | [5] | [6] | [7]

O=[N+]([O-])c1cc(I)c(O)c(I)c1
inactive: [1] | [2] | [3] | [4] | [5] | [6] | [7]

O=C1CCO1
inactive: [1] | [2] | [3] | [4] | [5] | [6] | [7]

FC(F)OC(F)(F)C(F)Cl (centres undefined)
inactive: [1] | [2] | [3] | [4] | [5] | [6] | [7]

[O]=[Cd]
inactive: [1] | [2] | [3] | [4] | [5] | [6] | [7]

S=C=S
inactive: [1] | [2] | [3] | [4] | [5] | [6] | [7]

CCC(C)(S(=O)(=O)CC)S(=O)(=O)CC
inactive: [1] | [2] | [3] | [5] | [6] | [7]

c1ccc(C2(N3CCCC3)CCCCC2)cc1
active: [1] 13.5 µM | [4] 7.94 µM | [6] 12.6 µM | [7] 7.57 µM

CCCCCl
inactive: [2] | [3] | [4] | [5] | [6]

COc1ccc2c(c1OC)C(=O)OC2C1c2cc3c(cc2CCN1C)OCO3 (centres undefined)
inactive: [2] | [3] | [4] | [5] | [6]

CCOc1ccc2c3c1O[C@H]1[C@@H](O)C=C[C@H]4[C@@H](C2)N(C)CC[C@@]341
inactive: [2] | [3] | [5] | [6]

C[C@@H](Cc1ccccc1)NCCC(c1ccccc1)c1ccccc1
inactive: [2]
active: [7] 2.87 µM

O=c1c2ccccc2[se]n1-c1ccccc1
active: [5] 11.2 µM
inactive: [2]

O=Cc1ccco1
inactive: [1] | [2] | [3] | [4] | [5] | [7]

CNC(=O)Oc1ccccc1C(=O)Nc1ccccc1
active: [7] 13.5 µM

N#CC(C#N)=Cc1cc(O)c(O)c(O)c1
active: [1] 8.49 µM | [4] 3.98 µM | [6] 7.94 µM

C/C(=C\c1csc(C)n1)[C@@H]1C[C@@H]2O[C@]2(C)CCC[C@H](C)[C@H](O)[C@@H](C)C(=O)C(C)(C)[C@@H](O)CC(=O)O1
active: [1] 0.0034 µM | [3] 0.005 µM | [4] 0.0025 µM | [5] 0.0035 µM | [6] 0.0022 µM | [7] 0.0013 µM

CCCN1CCCC2Cc3[nH]ncc3CC21 (centres undefined)
inactive: [2] | [3] | [4] | [5] | [6]

O=c1[nH]c(=O)n(Cl)c(=O)n1Cl
inactive: [1] | [2] | [3] | [4] | [5] | [6] | [7]

[Cl-].[Cl-].[Hg+2]
active: [7] 9.53 µM

F/C(COc1ccc2c(c1)[nH]c1ccccc12)=C1/CN2CCC1CC2
active: [2] 2.82 µM | [3] 10 µM | [4] 7.94 µM | [6] 4.47 µM | [7] 1.51 µM

CCCC(C)(COC(N)=O)COC(=O)NC1CC1 (centres undefined)
inactive: [1] | [2] | [3] | [5] | [6] | [7]

CC(C)(C)c1cc(O)ccc1O
active: [1] 12 µM | [3] 7.94 µM | [4] 4.47 µM | [5] 12.6 µM | [6] 10 µM | [7] 1.69 µM and 4.26 µM

C=CCC1(C(C)CCC)C(=O)N=C(S)NC1=O (centres undefined)
inactive: [2] | [3] | [4] | [5] | [6] | [7]

OC(c1ccccc1)(c1ccccc1)C1CN2CCC1CC2 (centres undefined)
inactive: [3] | [5] | [6]
active: [2] 1 µM

c1cc2c(c(NC3=NCCN3)c1)CCCC2
inactive: [3] | [4] | [5] | [6] | [7]

CCN(CC)C(=O)/C(Cl)=C(\C)OP(=O)(OC)OC
inactive: [2] | [3] | [4] | [5] | [6]

CCOP(=O)(OCC)O/C(=C/Cl)c1ccc(Cl)cc1Cl
inactive: [2] | [4] | [5] | [6]

CCC1C(C)=NN=C(c2ccc(OC)c(OC)c2)c2cc(OC)c(OC)cc21 (centres undefined)
inactive: [2] | [3] | [4] | [5] | [6]

CC12NC(Cc3ccccc31)c1ccccc12 (centres undefined)
inactive: [1] | [2]
active: [4] 2.82 µM | [7] 4.26 µM

C[C@H]1CCC[C@H](O)CCCCCc2cc(O)cc(O)c2C(=O)O1
inactive: [2] | [4]

COC([CH2][Hg])CNC(=O)c1ccccc1OCC(=O)O (centres undefined)
inactive: [1] | [2] | [3] | [5] | [6] | [7]

CN1CCCC(=C(c2cccs2)c2cccs2)C1
active: [7] 4.78 µM

O=C(NCNC(=O)NC1C(=O)NC(=O)N1CO)NC1C(=O)NC(=O)N1CO (centres undefined)
inactive: [1] | [2] | [3] | [4] | [5] | [6] | [7]

C=CCN=C=S
inactive: [2] | [3] | [4] | [5] | [6]

O=C(NC(=O)c1c(F)cccc1F)Nc1ccc(Cl)c(Oc2ncc(C(F)(F)F)cc2Cl)c1
inactive: [1] | [2] | [3] | [4] | [5] | [7]

CCC1(c2ccccc2)C(=O)NC(=O)N(C)C1=O (centres undefined)
active: [7] 6.75 µM
inactive: [2]

CCC(=O)O[C@@](Cc1ccccc1)(c1ccccc1)[C@@H](C)CN(C)C
inactive: [3] | [4] | [5] | [6]

O=C(CS(=O)C(c1ccccc1)c1ccccc1)NO (centres undefined)
inactive: [1] | [2] | [3] | [5] | [6] | [7]

CCCC(=O)OC(C(Cl)(Cl)Cl)P(=O)(OC)OC (centres undefined)
inactive: [2] | [3] | [4] | [5] | [6]

CN1[C@@H]2CC[C@H]1CC(OC1c3ccccc3CCc3ccccc31)C2 (some centres undefined)
active: [6] 3.98 µM | [7] 2.28 µM
inactive: [2] | [5]

[N-]=[N+]=CC(=O)OCC(N)C(=O)O (centres undefined)
inactive: [1] | [2] | [3] | [4] | [5] | [6] | [7]

CNC(C)C(O)c1ccc(O)cc1 (centres undefined)
inactive: [1] | [2] | [3] | [4] | [5] | [6] | [7]
